# Sampled rows, rich in hits. Any-hit rate of the full collection: about 3.2%.
# TMEM16A act – activates or potentiates the mouse TMEM16A chloride channel | Q8BHY3 | HEK293 TMEM16A/YFP-H148Q/I152L, iodide quench fluorescence; active compounds read low | B-score at 10 µM | actives 0.3% (n = 340,000) | AID 623877;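 active = fluorescence-ratio B-score plate-corrected deviation score at least 3 library SD below zero, with starting fluorescence score within 5 deviations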;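 note: channel opened by trigger with iodide after compound preincubation; score built on the fluorescence ratio of max minus min over baseline; more negative score means more quench and so TMEM16A activation or potentiation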
# Rce1 inhib – blocks yeast Ras-converting enzyme; Q03530; yeast membranes, quenched prenylated peptide cleavage fluorescence; calls only; actives 0.27% (n = 290,000); AID 2563;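 active = fall in fluorescence gain of 50% or more versus controls, with final raw signal at or below 3038400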;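 note: plate controls were neutral control wells for no effect and wells lacking membranes for full effect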
# Kir21 inh – Kir2.1 (mouse) channel inhibition; HEK293-Kir2.1, FluxOR thallium flux fluorescence; active compounds read low; B-score at 10 µM; actives 0.85% (n = 310,000);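 active = fluorescence ratio B-score at or below minus 3 SD of library scores, with starting-brightness B-score within 2 SD, cut at about -4.2 in these data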;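 note: channel flux triggered by added potassium and thallium sulfate stimulus; B-score of peak minus minimum fluorescence over baseline after thallium stimulus; more negative B-score means stronger Kir2.1 block with less thallium influx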
# Target sequence (P35561 whole entry, looked up): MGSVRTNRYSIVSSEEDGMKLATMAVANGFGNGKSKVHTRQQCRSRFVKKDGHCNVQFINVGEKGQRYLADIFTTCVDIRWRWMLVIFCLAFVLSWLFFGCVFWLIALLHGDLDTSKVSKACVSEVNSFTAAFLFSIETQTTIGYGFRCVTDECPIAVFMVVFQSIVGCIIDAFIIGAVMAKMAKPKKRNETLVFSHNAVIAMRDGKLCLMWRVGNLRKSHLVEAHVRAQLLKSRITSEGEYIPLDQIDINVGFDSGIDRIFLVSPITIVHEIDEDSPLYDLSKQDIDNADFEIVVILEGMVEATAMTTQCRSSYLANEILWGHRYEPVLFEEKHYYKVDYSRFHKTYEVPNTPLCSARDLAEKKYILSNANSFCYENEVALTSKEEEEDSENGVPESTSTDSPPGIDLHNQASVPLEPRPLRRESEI
# CHT block – inhibits the human high affinity choline transporter; Q9GZV3; CHT-expressing cells, membrane potential dye, choline response; active compounds read low; B-score at 10 µM; actives 0.86% (n = 310,000); AID 488975;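 active = B-score over 3 SD under the library average, and starting fluorescence ratio not unusually high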;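 note: choline stimulus applied at its EC90 after an EC20 pre-addition; B-score computed on integrated fluorescence ratio after choline addition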
# ANO1 block – inhibitors of mouse TMEM16A calcium-activated chloride channel. Q8BHY3. HEK293 TMEM16A/YFP iodide influx fluorescence, ionomycin. normalized B-score (activity score, 25-100; higher = stronger inhibition) at 10 µM. actives 1.2% (n = 310,000);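 active = ratio plate-corrected score three or more library SD toward inhibition, starting fluorescence score within five deviations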;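 note: score derived from kinetic fluorescence span divided by baseline fluorescence per well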
# CHT allo act – allosterically activates the human high affinity choline transporter; Q9GZV3; CHT-expressing cells, membrane potential dye, choline EC20; active compounds read high; LV-AA mutant CHT in HEK293 cells; B-score at 10 µM; actives 0.49% (n = 310,000); AID 488977;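 active = initial fluorescence not abnormally high and integrated response B-score, plate-corrected, over 3 SD above library mean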
# TMEM16A reconf – re-confirmation of mouse TMEM16A chloride channel inhibitors; shares compounds with ANO1 block; HEK293 TMEM16A/YFP-H148Q, iodide quench fluorescence; ionomycin added to raise cell calcium; inhibition, % at 10 µM; actives 39% (n = 2,300); AID 652189;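 active = mean duplicate percent inhibition, scaled so buffer wells are 0 and the reference blocker 100, over three buffer SD above buffer mean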
# TMEM16A Ca cntr – counter-screen for TMEM16A inhibitors: effect on calcium mobilization; calcium response (% of ionomycin), % at 10 µM; TMEM16A/YFP HEK293, Fluo4 calcium mobilization; AID 652231; actives 2% (n = 2,300); shares compounds with ANO1 block;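 active = duplicate-averaged calcium signal over 20% of the ionomycin maximum, relative to buffer baseline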;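 note: each well's signal is peak minus trough fluorescence divided by its pre-addition baseline; 0% = buffer wells and 100% = ionomycin wells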
# Parental YFP cnt – counter-screen for TMEM16A inhibitors: effect in parental YFP-HEK293 cells; 2,300 tested, under 10 active; iodide YFP quench, ionomycin; AID 652233; YFP ratio F(max-min)/F0 at 10 µM; shares compounds with ANO1 block;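 active = yellow fluorescent protein signal ratio exceeding the buffer control mean by over 5 SD of those controls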;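 note: ratio is mean of duplicate wells from kinetic YFP trace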
# ClC-1 rat inh – rat ClC-1 inhibition, TMEM16A specificity screen. AID 652236. 2,300 tested, under 10 active. ratio percent, % at 10 µM. shares compounds with ANO1 block. CHO ClC-1-YFP, iodide influx fluorescence quench; iodide control reads 0, buffer control 100;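 active = duplicate-mean ratio percent above the mean of iodide-only control wells, which defines zero, plus 5 of their SD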;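 note: higher percent means stronger block of ClC-1 iodide influx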
# Active calls of the source: *; i = inactive; . = no result shown.
SMILES,TMEM16A act,Rce1 inhib,Kir21 inh,CHT block,ANO1 block,CHT allo act,TMEM16A reconf,TMEM16A Ca cntr,Parental YFP cnt,ClC-1 rat inh
CC(=O)OCC12CC(OC(=O)CC(C)C)C(C)=CC1OC1C(O)C(OC(C)=O)C2(C)C12CO2 (stereo not given),i,.,.,.,.,.,.,.,.,.
O=C1NC(=O)C(C2CCCCCC2)C(=O)N1,i,.,.,.,.,.,.,.,.,.
N=C1c2ccccc2CN1CC(=O)c1ccccc1,i,i,-3.9,i,i,i,.,.,.,.
Cn1nc(-c2ccc(OCC(=O)N3CCN(Cc4ccccc4)CC3)cc2)c2ccccc2c1=O,i,i,-0.8,i,100*,i,20%*,i,-0.96,-14
CCOC(=O)C1SC2(C(F)(F)F)CC1(O)c1c(C)cc(C)nc1O2 (stereo not given),i,i,0.47,i,25*,i,i,i,-0.95,-2
CCCN1CCC[C@@H](c2cccc(O)c2)C1,i,.,.,i,i,i,.,.,.,.
COC(=O)C1=C(c2cccc(OC)c2OC)C[C@@H]2CC[C@H]1N2C(=O)NCCS(C)=O (stereo not given in full),i,i,1.1,i,100*,i,i,i,-1,-10
CN1CCc2cccc(Cl)c2CC1,i,.,.,i,i,i,.,.,.,.
O=C(Nc1ccc(C(F)(F)F)cc1)c1cccn(Cc2ccc3c(c2)OC(F)(F)O3)c1=O,i,i,-1.3,i,25*,i,i,i,-0.99,-12
c1cncc(CNCCN2CCNCC2)c1,i,.,.,.,.,.,.,.,.,.
CCN1CCN(Cc2ccc(C)cc2)CC1,i,i,1.9,i,i,i,.,.,.,.
CC(NCc1ccc(Cl)cc1)C(O)c1ccccc1 (stereo not given),i,i,-9*,i,i,i,.,.,.,.
Cc1cc2c(C(F)(F)F)cc(=O)oc2c2c1NCCC2,i,.,-3.7,i,i,i,18%*,30%*,-0.94,-4
CCCCn1c(O)c(C(=O)/C=C/c2c[nH]c3ccccc23)c(=O)[nH]c1=O,i,i,-11,i,i,i,.,.,.,.
CCOc1ccccc1N=C1SCCCN1C,i,i,-1.6,i,i,i,.,.,.,.
CCOC(=O)C1(CCc2ccccc2)CCN(Cc2ccc3c(c2)OCCO3)CC1,i,i,-1.8,i,25*,i,i,i,-1.1,-8
CC(C)(C)C1(CCO)C(=O)NC(=S)NC1=O,i,.,.,.,.,.,.,.,.,.
Clc1ccc(CCNCc2ccncc2)c(Cl)c1,i,i,-0.37,i,25*,i,i,i,-1.2,-6
CN(C(=O)Oc1cccc2ccccc12)C1C=CCC1 (stereo not given),i,.,.,.,.,.,.,.,.,.

# Source: PubChem BioAssay
